Results reported in PubChem BioAssay AID488835 (Broad Institute, 2010).
Among all 1,400 compounds or so, about 140 (10%) were called active.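 How the source made its calls: active means Half-maximal inhibitory dose from the fit at or below ten times the top valid tested dose; inconclusive means Invalid fit, or flat curve showing 30 to 70% inhibition; inactive means the rest.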 Not all results are given here. Entries with a potency or affinity are not part of this list.

molecular target: Lysine-specific demethylase 4C (Homo sapiens) (UniProt Q9H3R0); assay: GASC-1 (JMJD2C) histone demethylase inhibitors, dose response, biochemical, DELFIA europium, cherry-picked samples (AID 488835); conditions: GST-JMJD2C(1-420), H3K9me3 demethylation; series mostly up to 6 µM;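 further: signal is the H3K9me2 demethylation product detected by a dimethyl-specific antibody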
Sequence (Q9H3R0 1-420 limits assumed): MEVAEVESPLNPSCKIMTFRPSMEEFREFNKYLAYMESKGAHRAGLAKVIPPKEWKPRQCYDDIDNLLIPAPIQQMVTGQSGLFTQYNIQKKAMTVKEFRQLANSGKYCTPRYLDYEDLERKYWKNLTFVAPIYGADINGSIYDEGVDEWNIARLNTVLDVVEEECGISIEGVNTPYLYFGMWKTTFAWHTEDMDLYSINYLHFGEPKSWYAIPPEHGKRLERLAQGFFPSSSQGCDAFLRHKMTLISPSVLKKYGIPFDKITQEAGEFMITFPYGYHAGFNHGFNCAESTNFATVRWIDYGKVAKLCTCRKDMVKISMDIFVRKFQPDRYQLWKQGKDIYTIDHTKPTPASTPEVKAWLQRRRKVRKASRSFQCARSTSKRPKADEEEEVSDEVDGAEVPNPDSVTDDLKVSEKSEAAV

outcome, inactive:
CC1CCCCC12NC(=O)N(CC(=O)NCCc1ccccn1)C2=O (stereo not given), COc1ccc(NC(=O)Nc2c[nH]c(=O)[nH]c2=O)cc1OC, COc1ccc(C(=O)OCCc2sc[n+](CC(=O)c3ccccc3)c2C)cc1, CCOC(=O)N1CCC(c2nc3ccccc3[nH]2)CC1, O=C(O)c1ccc(/C=N/Nc2cccc(C(F)(F)F)c2)cc1, O=C(c1cccc(C(F)(F)F)c1)N1CCCC1, Cn1c2ccccc2c(=O)c2ccc(NCCc3cccs3)cc21, COc1cccc(C(C[N+](=O)[O-])c2c(C)[nH]n(-c3ccccc3)c2=O)c1 (stereo not given), CCCc1nn(C)c(C(=O)Nc2ccc(C)c(C)c2)c1Cl, O=C(Nc1nc2ccccc2n1CCN1CCCC1)C1CCCCC1, O=C(N/N=C/c1cc([N+](=O)[O-])cc([N+](=O)[O-])c1O)/C(=C\c1cccs1)NC(=O)c1ccccc1, Cc1ccc(/C=N\NC(=O)c2cc([N+](=O)[O-])cc([N+](=O)[O-])c2)o1, CC(C)c1ccc(NC2CCCN(C(=O)CCN3CCCCC3=O)C2)cc1 (stereo not given), c1ccc(-c2csc(-n3cccn3)n2)cc1, CCOC(=O)c1sc(=S)n(-c2ccc(Cl)cc2)c1SC, O=C(Nc1nnc(-c2cc(Cl)ccc2Cl)o1)c1ccco1, O=C(Oc1ccc(N2C(=O)CCC2=O)cc1)c1ccccc1, COc1ccc(OC)c(C2=NOC(C(=O)NCCN3CCOCC3)C2)c1 (stereo not given), CCOC(=O)[C@H]1[C@H]2COc3ccc(OC)cc3[C@@H]2N2C(=O)c3cc(C)ccc3NC(=O)[C@@]12C, Cc1cc2ccccn2c1C(=O)c1ccncc1, O=C1CC(CSc2ccc(Cl)cc2)=NN1, CCN(Cc1cc2cc(OC)ccc2[nH]c1=O)C(=O)c1ccncc1, Cc1ccccc1NC(=S)c1nc2ccccc2[nH]1, Cc1cccc(NC(=O)/C(=C\c2ccc([N+](=O)[O-])o2)NC(=O)c2ccc(Cl)cc2)c1, Cc1cccc(C2=N/C(=C\c3cccnc3)C(=O)O2)c1, Cc1cccc(N2C(=O)C3C4C=CC(C4)C3C2=O)c1 (stereo not given), O=[N+]([O-])c1ccc(/C=[N+](\[O-])[C@@H]2CCCC[C@@H]2/[N+]([O-])=C/c2ccc([N+](=O)[O-])o2)o1, COc1cccc(C2c3[nH]c4ccccc4c3CCN2CCCn2cccn2)c1 (stereo not given), N#CCCCCN1c2cccc3cccc(c23)S1(=O)=O, O=C(Cn1cnc2c(OCc3ccccc3)ncnc21)NCCN1CCOCC1, CN1CCN(c2ccc([N+](=O)[O-])cc2C(=O)N2CCOCC2)CC1, Cc1c(C(=O)N2CCC3(CC2)CC(=O)c2ccccc2O3)cccc1[N+](=O)[O-], COc1ccc(OC)c(N(CC(=O)NCc2ccncc2)S(C)(=O)=O)c1, COc1ccc(-c2cc(C(F)(F)F)n3nc(C(=O)NCCCN4CCOCC4)cc3n2)cc1, Cc1[nH]c2ccccc2c1-c1ccc(Cl)nn1, COC(=O)c1sc(S(=O)(=O)NCc2ccccc2)c(C(=O)OC)c1C, COC(=O)c1ccc(CSc2nnc(N)s2)o1, COc1ccc(NC(=O)N(C)C[C@H]2Oc3c(NC(=O)Nc4ccccc4)cccc3C(=O)N([C@H](C)CO)C[C@@H]2C)cc1, COC(=O)C(Cc1ccccc1)NC(=O)COc1ccc(C(C)(C)C)cc1 (stereo not given), COc1cc2cnncc2cc1OC, C/C(CC(=O)Nc1cccc(Cl)c1Cl)=N\NC(=O)c1ccccc1N, CC(C)(O)[C@H](O)Cc1cc2ccc(=O)oc2cc1O[C@@H]1O[C@H](CO)[C@@H](O)[C@H](O)[C@H]1O, CC1(C)CC[C@]2(CO)CC[C@]3(C)C(=CCC4[C@@]5(C)CC[C@H](O)[C@@](C)(CO)C5CC[C@]43C)[C@@H]2C1 (stereo not given in full), CCN(C[C@H]1N[C@@](C)(C(=O)OC)[C@H]2C(=O)N(C)C(=O)[C@@H]12)C(=O)Nc1ccc(OC)cc1, COc1ccc(/C=N/NC(=O)c2cc(C)on2)c2ccccc12, O=C(NCC1CCCO1)c1ccc2c(=O)n(Cc3cccc(Br)c3)c(=S)[nH]c2c1 (stereo not given), Cc1csc(NC(=O)CSc2nnc(-c3ccncc3)n2C)n1, CCn1c(SCC(=O)Nc2nc(C)cs2)nnc1-c1ccncc1, CCCn1c2ccccc2c2nnc(SCC(=O)Nc3c(C)n(C)n(-c4ccccc4)c3=O)nc21, C[C@H](CO)N1C[C@H](C)[C@@H](CN(C)S(=O)(=O)c2ccccc2)Oc2ccc(NS(=O)(=O)c3ccc(F)cc3)cc2C1=O, O=C(COC(=O)Cc1ccccc1F)Nc1ccc(SC(F)F)cc1, CC(=O)N=c1sccn1CC(=O)c1ccc([N+](=O)[O-])cc1, COc1ccc(CNC(=O)CSc2nnnn2Cc2ccccc2)cc1, COc1ccccc1-c1nc(C#N)c(NCc2ccc(F)cc2)o1, CCNc1oc(-c2cccc3ccccc23)nc1C#N, O=c1c2ccccc2c(C=NCCCN2CCOCC2)c(O)n1Cc1ccccc1, CC(C)NC(=O)N(C)C[C@H]1Oc2ccc(NC(=O)C3CC3)cc2C(=O)N([C@H](C)CO)C[C@@H]1C, COC(=O)c1sc(NC(=O)c2cc3c(s2)CCCC3)nc1C, Cn1c(=O)[nH]c(=O)c2c1nc(SCC(=O)O)n2CCc1ccccc1, CCc1ccc(C(=O)CSc2nc3ccccc3c(=O)[nH]2)cc1, c1ccc(Nc2n[nH]nc2-c2ccccc2)cc1, CCn1c(=O)c(-c2nc3ccccc3[nH]2)c(O)c2ccccc21, C[C@H](CO)N1C[C@H](C)[C@@H](CN(C)C(=O)Nc2ccc(C(F)(F)F)cc2)Oc2c(cccc2N(C)C)C1=O, Cc1cc2oc(=O)cc(CSc3nnc(-c4cccs4)o3)c2cc1C(C)C, CC(=O)N1C(c2ccccc2O)C[C@]2(C)CC(=O)NC12 (stereo not given in full)
